Records with an inconclusive call do not appear. Active and inactive are the calls of the source. Calls come from the whole dose curve; as a rule, active = well fitted curve in the direction sought with a large enough effect; inconclusive = small, poorly fitted or top-dose-only effect, or another doubt; inactive = no such curve, though single readings can be large; an effect the other way counts as inactive or inconclusive.
Experiments:
[1] = Cellular Toxicity (caspase-3) HepG2 (AID 654);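 note: cells exposed to compound for 16 hours before reading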
Procedure, shortened: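 Cells plated 5 hr at 37 °C, compound added, incubated 16 hr at 37 °C. Caspase-Glo 3/7 reagent followed, 20 min at room temperature, then luminescence read. Activation scored as signal increase; AC50 from Hill fit.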

[2] = Cellular Toxicity (caspase-3) Jurkat (AID 655);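 note: cells exposed to compound for 16 h at 37 °C before reading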
Procedure, shortened: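 qHTS in human Jurkat T-cell leukemia line: 16 hr compound treatment at 37 °C, caspase-3/7 activity measured by Caspase-Glo luminescence. AC50 derived from Hill equation.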

[3] = Cellular Toxicity (caspase-3) HUV-EC-C (AID 656)
Procedure, shortened: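 Concentration-dependent caspase 3/7 induction was assessed in HUV-EC-C cells exposed for 16 hours. Data scaled between DMSO and tamoxifen (100 uM) controls.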

[4] = Cellular Toxicity (caspase-3) SHSY5Y (AID 657)
Procedure, shortened: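 Readout: caspase-cleaved peptide-aminoluciferin substrate driving luciferase light in SH-SY5Y neuroblastoma cells after 16 h treatment. Response normalized to DMSO and 10 uM staurosporine controls.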

[5] = Cellular Toxicity (caspase-3) BJ (AID 658)
Procedure, shortened: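 BJ human foreskin fibroblasts, 1000 cells/well, treated 16 hours at 37 °C in complete medium; caspase 3/7 activity by Caspase-Glo luminescence after 1 hr at room temperature. Normalized to DMSO and 10 uM staurosporine; AC50 from Hill fits.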

[6] = Cellular Toxicity (caspase-3) MRC-5 (AID 659)
Procedure, shortened: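 MRC-5 human normal lung fibroblasts, 1500 cells/well, treated 16 h at 37 °C in complete medium. Caspase 3/7 measured by Caspase-Glo luminescence after 1 h at room temperature. Normalized to DMSO and 10 uM staurosporine; AC50 from Hill fit.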

[7] = Cellular Toxicity (caspase-3) Mesangial (AID 660);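 note: combined caspase 3 and 7 activity read by Caspase-Glo luminescence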
Procedure, shortened: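 Mesangial cells, 1000/well, 5 h settle at 37 °C; compound 16 h, 37 °C; Caspase-Glo 3/7 reagent 20 min RT; luminescence. Norm.: DMSO = 0%, tamoxifen 100 uM = 100%. AC50, Hill fit.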

[8] = Cellular Toxicity (caspase-3) SK-N-SH (AID 661)
Procedure, shortened: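 Human neuroblastoma SK-N-SH, 1500 cells/well, 5 hr pre-incubation, then compound 16 hr, 37 °C. Caspase-Glo 3/7 reagent, 1 hr RT, luminescence. Norm. to DMSO/10 uM staurosporine; Hill-fit AC50.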

[9] = Cellular Toxicity (caspase-3) H-4-II-E (AID 663);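 note: cells exposed to compound for 16 hr before readout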
Procedure, shortened: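 Rat hepatoma H-4-II-E cells (1500/well) plated 5 hr, then exposed to compound titrations for 16 hr at 37 °C. Caspase-Glo 3/7 luminescence read after 20 min at RT; data normalized to DMSO and 100 uM tamoxifen, AC50 from Hill fits.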

Measured: outcome

COc1ccc(CCC(=O)c2c(O)cc(O[C@@H]3O[C@H](CO)[C@@H](O)[C@H](O)[C@H]3O[C@@H]3O[C@@H](C)[C@H](O)[C@@H](O)[C@H]3O)cc2O)cc1O
inactive: all assays above

C=C1C[C@]23C[C@@]1(O)CC[C@H]2[C@@]12C=C[C@H](O)[C@@](C)(C(=O)O1)[C@H]2[C@@H]3C(=O)O
inactive: all assays above

— PubChem BioAssay (NCATS)
